Experimental data taken from the supplement of paper PMC10849652.
Targets with a hit are over-represented here; the source holds about 7,900 in all. About 0.6% of all pairs of compound and target were hits. A number with no mark means an inactive call.

Experiments:
Test in all cases: log2 fold change, soluble protein after heating vs DMSO (PISA); higher = thermal stabilisation; K562 cells, 10 uM, 30 min; active = over 0.2 and 3.5 SD of the protein, either way, in both replicates (recomputed)
saracatinib = compound: CN1CCN(CCOc2cc(OC3CCOCC3)c3c(Nc4c(Cl)ccc5c4OCO5)ncnc3c2)CC1 [saracatinib]
Procedure, shortened: (§1)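 Soluble protein was defined as the supernatant after 21,000xg for 90 min. It came from K562 cells at 2×10^6 cells/mL given 10 μM compound for 30 min, heated in aliquots for 3 min across 48°C-58°C, pooled, and extracted in PBS with 0.5% NP-40 at 4°C, and was quantified by TMTpro 16plex LC-MS/MS with equalised channel sums. Thermal stability against control samples, from duplicates, is reported as log2 fold change.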

sotrastaurin = compound: CN1CCN(c2nc(C3=C(c4c[nH]c5ccccc45)C(=O)NC3=O)c3ccccc3n2)CC1 [sotrastaurin]
Procedure, shortened: as §1

alvocidib = compound: CN1CC[C@H](c2c(O)cc(O)c3c(=O)cc(-c4ccccc4Cl)oc23)[C@H](O)C1 [alvocidib]
Procedure, shortened: as §1

Tubastatin A = compound: CN1CCc2c(c3ccccc3n2Cc2ccc(C(=O)NO)cc2)C1 [Tubastatin A]
Procedure, shortened: as §1

[1] = compound: CNC(=O)C1=CC=CC=C1NC2=NC(=NC=C2Cl)NC3=C(C=C(C=C3)N4CCOCC4)OC
Procedure, shortened: as §1

defactinib = compound: CNC(=O)c1ccc(Nc2ncc(C(F)(F)F)c(NCc3nccnc3N(C)S(C)(=O)=O)n2)cc1 [defactinib]
Procedure, shortened: as §1

rucaparib = compound: CNCc1ccc(-c2[nH]c3cc(F)cc4c3c2CCNC4=O)cc1 [rucaparib]
Procedure, shortened: as §1

[2] = compound: CNc1nc(-c2ccc3c(N)n[nH]c3c2)cc(N2C[C@@H](C(=O)NC3CCCCC3)CC[C@H]2C)n1
Procedure, shortened: as §1

encorafenib = compound: COC(=O)N[C@@H](C)CNc1nccc(-c2cn(C(C)C)nc2-c2cc(Cl)cc(NS(C)(=O)=O)c2F)n1 [encorafenib]
Procedure, shortened: as §1

[3] = compound: COC(=O)[C@H](CCSC)NC(=O)C1=C(C=C(C=C1)NC[C@H](CS)N)C2=CC=CC=C2
Procedure, shortened: as §1

Sequence of UniProt Q969X1 (Q969X1 whole entry, looked up): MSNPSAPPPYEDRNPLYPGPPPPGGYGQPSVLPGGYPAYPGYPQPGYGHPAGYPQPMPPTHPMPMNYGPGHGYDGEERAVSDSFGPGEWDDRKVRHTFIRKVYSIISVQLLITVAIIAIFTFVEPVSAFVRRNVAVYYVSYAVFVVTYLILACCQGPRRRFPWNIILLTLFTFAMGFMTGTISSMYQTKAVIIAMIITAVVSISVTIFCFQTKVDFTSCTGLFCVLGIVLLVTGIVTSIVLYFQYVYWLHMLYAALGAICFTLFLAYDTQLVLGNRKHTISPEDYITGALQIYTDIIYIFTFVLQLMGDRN
Sequence of UniProt Q9NXE4 (Q9NXE4 whole entry, looked up): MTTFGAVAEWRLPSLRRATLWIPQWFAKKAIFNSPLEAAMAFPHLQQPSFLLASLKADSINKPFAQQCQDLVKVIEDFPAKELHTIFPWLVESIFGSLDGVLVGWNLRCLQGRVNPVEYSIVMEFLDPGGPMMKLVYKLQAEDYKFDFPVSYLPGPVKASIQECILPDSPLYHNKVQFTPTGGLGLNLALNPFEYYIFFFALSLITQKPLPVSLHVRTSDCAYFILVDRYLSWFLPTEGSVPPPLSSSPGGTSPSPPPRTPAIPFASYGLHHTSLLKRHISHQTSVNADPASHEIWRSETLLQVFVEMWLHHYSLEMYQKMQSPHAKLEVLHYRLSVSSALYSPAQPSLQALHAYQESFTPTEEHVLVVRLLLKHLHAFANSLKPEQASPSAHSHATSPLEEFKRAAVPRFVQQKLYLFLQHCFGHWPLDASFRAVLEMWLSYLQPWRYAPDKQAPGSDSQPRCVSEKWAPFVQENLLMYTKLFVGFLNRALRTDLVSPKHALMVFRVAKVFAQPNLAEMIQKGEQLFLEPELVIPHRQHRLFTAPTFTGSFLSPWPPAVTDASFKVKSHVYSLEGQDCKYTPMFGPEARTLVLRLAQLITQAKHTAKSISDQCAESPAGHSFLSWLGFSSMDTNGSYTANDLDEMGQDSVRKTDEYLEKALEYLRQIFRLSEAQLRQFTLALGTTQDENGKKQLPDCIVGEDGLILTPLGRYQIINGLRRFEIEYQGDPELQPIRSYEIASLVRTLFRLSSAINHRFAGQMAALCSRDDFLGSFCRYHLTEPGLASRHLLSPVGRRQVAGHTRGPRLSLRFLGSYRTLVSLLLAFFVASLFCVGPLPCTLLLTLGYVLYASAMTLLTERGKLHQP
Sequence of UniProt P35610 (P35610 whole entry, looked up): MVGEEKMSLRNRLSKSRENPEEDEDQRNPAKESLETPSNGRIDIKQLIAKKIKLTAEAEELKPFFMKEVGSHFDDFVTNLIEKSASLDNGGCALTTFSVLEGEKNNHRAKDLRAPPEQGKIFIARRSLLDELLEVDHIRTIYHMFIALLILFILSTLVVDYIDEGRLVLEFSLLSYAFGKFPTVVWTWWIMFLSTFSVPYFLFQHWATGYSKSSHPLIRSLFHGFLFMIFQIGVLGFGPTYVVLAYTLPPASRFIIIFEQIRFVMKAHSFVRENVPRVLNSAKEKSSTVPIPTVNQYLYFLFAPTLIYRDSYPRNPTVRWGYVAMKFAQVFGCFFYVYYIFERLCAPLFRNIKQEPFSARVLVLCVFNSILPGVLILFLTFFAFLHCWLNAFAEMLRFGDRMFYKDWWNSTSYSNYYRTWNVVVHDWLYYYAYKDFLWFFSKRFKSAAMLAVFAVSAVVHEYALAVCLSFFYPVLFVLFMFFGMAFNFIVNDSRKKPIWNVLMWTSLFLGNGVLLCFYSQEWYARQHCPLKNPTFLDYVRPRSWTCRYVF
Sequence of UniProt Q9Y2H1 (Q9Y2H1 whole entry, looked up): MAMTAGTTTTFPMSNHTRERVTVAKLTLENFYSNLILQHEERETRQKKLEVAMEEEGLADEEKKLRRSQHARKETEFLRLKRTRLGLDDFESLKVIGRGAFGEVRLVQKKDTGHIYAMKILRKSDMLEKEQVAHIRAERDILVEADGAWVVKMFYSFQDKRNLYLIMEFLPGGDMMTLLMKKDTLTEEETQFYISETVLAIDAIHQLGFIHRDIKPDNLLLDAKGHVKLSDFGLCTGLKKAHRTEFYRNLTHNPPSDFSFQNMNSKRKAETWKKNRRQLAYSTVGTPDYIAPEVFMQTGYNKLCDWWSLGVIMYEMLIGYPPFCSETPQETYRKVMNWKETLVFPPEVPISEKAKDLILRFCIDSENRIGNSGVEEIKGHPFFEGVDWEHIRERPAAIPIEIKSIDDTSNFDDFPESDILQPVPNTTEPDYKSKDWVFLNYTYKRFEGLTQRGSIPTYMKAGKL
Sequence of UniProt Q9Y5B9 (Q9Y5B9 whole entry, looked up): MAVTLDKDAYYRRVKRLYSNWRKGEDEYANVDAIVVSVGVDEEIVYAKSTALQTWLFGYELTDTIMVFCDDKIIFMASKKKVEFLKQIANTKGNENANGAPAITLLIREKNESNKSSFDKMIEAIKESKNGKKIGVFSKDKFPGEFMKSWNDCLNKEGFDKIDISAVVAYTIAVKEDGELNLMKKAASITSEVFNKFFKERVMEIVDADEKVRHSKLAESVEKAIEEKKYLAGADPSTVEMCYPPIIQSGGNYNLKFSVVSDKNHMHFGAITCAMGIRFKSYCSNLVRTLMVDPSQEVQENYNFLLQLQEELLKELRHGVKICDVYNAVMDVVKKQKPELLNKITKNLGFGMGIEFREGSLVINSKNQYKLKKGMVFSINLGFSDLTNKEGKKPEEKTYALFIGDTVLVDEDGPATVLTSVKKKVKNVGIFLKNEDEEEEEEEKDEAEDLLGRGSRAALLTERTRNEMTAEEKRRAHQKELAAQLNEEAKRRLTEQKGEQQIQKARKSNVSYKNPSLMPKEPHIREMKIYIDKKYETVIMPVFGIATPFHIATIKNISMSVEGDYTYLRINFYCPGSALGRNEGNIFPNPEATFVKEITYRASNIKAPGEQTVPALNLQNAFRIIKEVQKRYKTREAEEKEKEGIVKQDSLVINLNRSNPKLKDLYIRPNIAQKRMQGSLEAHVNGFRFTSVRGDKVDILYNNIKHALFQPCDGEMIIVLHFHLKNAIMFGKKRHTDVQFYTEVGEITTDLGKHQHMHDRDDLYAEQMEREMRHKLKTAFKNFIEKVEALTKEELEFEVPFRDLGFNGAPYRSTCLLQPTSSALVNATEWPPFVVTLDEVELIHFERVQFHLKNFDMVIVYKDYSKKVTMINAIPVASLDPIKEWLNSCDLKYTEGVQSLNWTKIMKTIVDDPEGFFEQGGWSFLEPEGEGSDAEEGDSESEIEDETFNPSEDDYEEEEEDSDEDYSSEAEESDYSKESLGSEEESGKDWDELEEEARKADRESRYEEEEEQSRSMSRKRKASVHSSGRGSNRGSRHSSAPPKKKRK
Sequence of UniProt P08579 (P08579 whole entry, looked up): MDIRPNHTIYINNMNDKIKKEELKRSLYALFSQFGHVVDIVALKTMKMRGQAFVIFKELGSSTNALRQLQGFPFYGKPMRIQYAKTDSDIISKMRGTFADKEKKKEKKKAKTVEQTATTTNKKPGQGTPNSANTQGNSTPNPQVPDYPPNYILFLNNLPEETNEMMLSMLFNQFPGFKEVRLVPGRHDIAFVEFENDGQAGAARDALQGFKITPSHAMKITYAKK
Sequence of UniProt O14776 (O14776 whole entry, looked up): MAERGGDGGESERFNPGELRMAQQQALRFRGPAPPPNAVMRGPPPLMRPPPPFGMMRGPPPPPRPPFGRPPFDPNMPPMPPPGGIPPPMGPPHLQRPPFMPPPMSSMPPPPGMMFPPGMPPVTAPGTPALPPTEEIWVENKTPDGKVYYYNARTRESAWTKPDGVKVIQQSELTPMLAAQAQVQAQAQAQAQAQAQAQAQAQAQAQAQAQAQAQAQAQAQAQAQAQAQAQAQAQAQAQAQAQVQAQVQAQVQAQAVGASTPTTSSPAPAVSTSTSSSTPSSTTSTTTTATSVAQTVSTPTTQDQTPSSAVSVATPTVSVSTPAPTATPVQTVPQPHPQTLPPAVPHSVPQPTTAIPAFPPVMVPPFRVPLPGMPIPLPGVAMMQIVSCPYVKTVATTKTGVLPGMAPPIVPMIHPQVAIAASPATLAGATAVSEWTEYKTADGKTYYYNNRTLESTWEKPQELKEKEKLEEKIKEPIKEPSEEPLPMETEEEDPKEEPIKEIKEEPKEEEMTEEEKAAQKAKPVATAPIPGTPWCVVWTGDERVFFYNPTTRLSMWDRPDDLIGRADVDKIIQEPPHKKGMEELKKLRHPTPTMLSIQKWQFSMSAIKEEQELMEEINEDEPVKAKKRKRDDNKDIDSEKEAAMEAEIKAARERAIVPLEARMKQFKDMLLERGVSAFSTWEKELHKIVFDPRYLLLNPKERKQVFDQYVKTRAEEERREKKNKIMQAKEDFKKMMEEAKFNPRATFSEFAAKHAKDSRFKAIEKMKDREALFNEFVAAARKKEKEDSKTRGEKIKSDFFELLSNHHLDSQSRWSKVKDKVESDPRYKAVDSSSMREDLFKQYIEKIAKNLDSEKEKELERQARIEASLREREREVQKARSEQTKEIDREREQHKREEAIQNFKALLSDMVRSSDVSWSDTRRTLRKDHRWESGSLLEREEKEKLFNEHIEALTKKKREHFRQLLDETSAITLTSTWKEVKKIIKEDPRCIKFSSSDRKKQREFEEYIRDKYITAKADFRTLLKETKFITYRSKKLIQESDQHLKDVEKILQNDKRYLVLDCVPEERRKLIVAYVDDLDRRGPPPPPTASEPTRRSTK
Sequence of UniProt O75663 (O75663 whole entry, looked up): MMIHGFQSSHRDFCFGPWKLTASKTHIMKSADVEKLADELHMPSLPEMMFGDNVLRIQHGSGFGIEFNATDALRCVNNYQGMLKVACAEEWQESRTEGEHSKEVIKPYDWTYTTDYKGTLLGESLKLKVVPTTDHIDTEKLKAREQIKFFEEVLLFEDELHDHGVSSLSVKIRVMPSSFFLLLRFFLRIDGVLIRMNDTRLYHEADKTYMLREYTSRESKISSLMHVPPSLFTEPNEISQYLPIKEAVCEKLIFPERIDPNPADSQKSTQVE

Target | log2 fold change (saracatinib) | log2 fold change (sotrastaurin) | log2 fold change (alvocidib) | log2 fold change (Tubastatin A) | log2 fold change [1] | log2 fold change (defactinib) | log2 fold change (rucaparib) | log2 fold change [2] | log2 fold change (encorafenib) | log2 fold change [3]
STK4 (UniProt Q13043) | 0.006 | 0.029 | -0.01 | 0.039 | 0.01 | -0.002 | -0.008 | 0.012 | 0.077 | -0.003
SLIRP (UniProt Q9GZT3) | -0.068 | -0.141 | -0.143 | 0.019 | -0.045 | -0.005 | 0.148 | -0.185 | -0.094 | 0.096
SNX11 (UniProt Q9Y5W9) | -0.055 | -0.055 | -0.135 | -0.014 | 0.011 | -0.02 | -0.001 | 0.055 | -0.074 | 0.002
SUPT16H (UniProt Q9Y5B9) | -0.125 | -0.209 | -0.359 | 0.374 | 0.034 | -0.476 (active) | -0.104 | 0.024 | 0.113 | -0.138
SP100 isoform 4 (UniProt P23497) | 0.058 | -0.003 | -0.117 | -0.015 | 0.018 | -0.087 | -0.065 | -0.092 | -0.06 | 0.095
STK38L (UniProt Q9Y2H1) | 0.103 | 0.035 | -0.087 | -0.067 | 0.002 | -0.048 | -0.052 | 0.024 | 0.004 | -0.073
SPG11 (UniProt Q96JI7) | -0.281 | 0.055 | 0.28 | 0.012 | -0.156 | 0.151 | 0.046 | 0.119 | -0.094 | 0.069
SRRM2 (UniProt Q9UQ35) | -0.026 | -0.048 | -0.412 (active) | 0.093 | -0.264 | -0.298 | 0.013 | -0.009 | -0.013 | 0.047
SNRPB2 (UniProt P08579) | 0.079 | 0.041 | 0.124 | -0.11 | 0.02 | 0.193 | 0.058 | -0.041 | -0.037 | 0.054
SURF2 (UniProt Q15527) | 0.034 | -0.02 | 0 | 0.066 | -0.015 | -0.056 | -0.055 | -0.059 | -0.037 | -0.016
SYNE1 (UniProt Q8NF91) | -0.054 | -0.086 | 0.011 | 0.193 | -0.14 | -0.092 | -0.039 | 0.045 | -0.101 | 0.076
TELO2 (UniProt Q9Y4R8) | -0.05 | -0.211 | -0.015 | -0.004 | 0.03 | -0.019 | 0.2 | 0.145 | 0.049 | -0.057
TARS2 (UniProt Q9BW92) | -0.004 | -0.049 | -0.041 | -0.357 (active) | 0.03 | -0.033 | 0.009 | -0.098 | 0.015 | 0.039
THYN1 (UniProt Q9P016) | -0.062 | -0.022 | -0.008 | -0.006 | 0.079 | -0.002 | 0.029 | 0.072 | 0 | -0.029
TK1 (UniProt P04183) | 0.067 | 0.036 | -0.028 | 0.034 | -0.013 | -0.021 | -0.015 | -0.003 | -0.005 | 0.024
TIPRL (UniProt O75663) | -0.028 | -0.056 | -0.119 | 0 | 0.009 | -0.049 | 0.013 | -0.001 | 0.035 | -0.014
SURF1 (UniProt Q15526) | 0.034 | -0.084 | -0.078 | -0.03 | 0.026 | -0.012 | -0.083 | -0.092 | 0.017 | -0.105
TAOK3 (UniProt Q9H2K8) | -0.002 | -0.089 | -0.062 | 0.042 | -0.031 | -0.109 | -0.013 | 0.019 | 0.052 | -0.044
SOAT1 (UniProt P35610) | 0.026 | -0.06 | -0.02 | -0.057 | 0.186 | -0.053 | -0.064 | 0.014 | 0.122 | 0.111
SRP68 (UniProt Q9UHB9) | -0.033 | -0.179 | 0.044 | 0.085 | -0.002 | -0.019 | 0.152 | 0.049 | 0.14 | -0.073
SMCHD1 (UniProt A6NHR9) | -0.238 | -0.084 | -0.492 | 0.002 | -0.028 | -0.45 | 0.183 | 0.075 | 0.188 | -0.088
SLC29A3 (UniProt Q9BZD2) | 0.089 | 0.056 | 0.045 | 0.092 | 0.105 | 0.013 | -0.083 | -0.018 | -0.05 | 0.055
SNX6 (UniProt Q9UNH7) | -0.018 | 0.026 | -0.112 | -0.051 | -0.125 | -0.054 | -0.016 | 0.041 | 0.042 | -0.009
SUCLA2 (UniProt Q9P2R7) | -0.013 | 0.03 | 0.011 | 0.024 | 0.011 | -0.037 | -0.029 | -0.048 | 0.021 | -0.008
SMPD4 isoform 4 (UniProt Q9NXE4) | 0.154 | -0.082 | -0.174 | 0.007 | -0.041 | -0.056 | 0.043 | -0.071 | -0.081 | 0
SLC7A6 (UniProt Q92536) | 0.018 | 0.022 | -0.096 | 0 | -0.16 | -0.056 | -0.034 | 0.027 | 0.002 | -0.047
TCERG1 (UniProt O14776) | -0.051 | -0.086 | -0.18 | 0.11 | -0.011 | -0.288 | -0.003 | 0.08 | 0.063 | -0.105
STAT5A (UniProt P42229) | -0.093 | -0.14 | -0.151 | 0.088 | -0.001 | -0.273 | 0.006 | 0.054 | 0.088 | -0.059
TMBIM1 (UniProt Q969X1) | -0.147 | 0.012 | 0.207 | 0.002 | -0.042 | 0.043 | -0.009 | -0.097 | -0.223 | 0.051
STARD9 (UniProt Q9P2P6) | 0.051 | -0.316 | -0.337 | 0.122 | -0.344 | 0.144 | -0.005 | 0.103 | 0.048 | -0.03
